ELG1 genotox: inducers of genotoxicity in HEK293T ELG1-luciferase cells | HEK293T ELG1-luciferase reporter, luminescence, 16 h | Potency, µM (titrated, usually from 46 µM), for inactives: at the highest dose activity change, positive = activation, usual class: activators | actives 1.3% (n = 330,000); note: % of control where 0% means no effect; nearly all actives have a fitted effect of over 60% in size
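Luminescence read-out: rising ELG1-luciferase signal, reflecting elevated ELG1 protein under genetic stress, flags genotoxic compounds. Cells were treated for 16 hr at 37 °C before ONE-Glo detection.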
Rab9 prom act: Rab9 promoter activation | Huh7 Rab9 promoter-luciferase reporter, luminescence, 24 h | Potency, µM (highest dose often 9.22 µM), without a hit: at the top dose activation, negative = inhibition, actives largely listed as activators | actives 2.8% (n = 320,000); note: % of control where 0% means no effect; nearly all actives have a fitted effect of over 60% in size
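Steps: seed 1500 Huh7 Rab9-luc cells per well, rest 2 h at 37 °C; add compound in DMSO; incubate 24 h; add luciferase reagent, 10 min ambient; read luminescence.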
SMN2 splice up: SMN2 splice variant enhancement. Potency, µM (top dose mostly 46.1 µM), for the others: at the top dose activity change, positive = activation, hits mostly activators. HEK293 SMN2-luciferase splicing reporter, luminescence, 30-36 h. actives 2.8% (n = 210,000); note: % of control where 0% means no effect; nearly all actives have a fitted effect of over 55% in size
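HEK293 cells carry an SMN2 […]–luciferase reporter in which exon 7 inclusion puts luciferase in frame. Cells were plated 10-12 h before compound addition, then incubated 30-36 h at 37C. ONE-Glo luminescence was read; sodium butyrate at 4.5 mM final served as control.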
NPC1 prom act: activators of NPC1 promoter; Huh7 NPC1 promoter luciferase reporter, 24 h; Potency, µM (doses to about 9.22 µM), inactives show at the highest dose activation, usual class: activators; actives 2.4% (n = 320,000); note: % of control where 0% means no effect; nearly all actives have a fitted effect of over 60% in size
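Luciferase expression driven by the NPC1 promoter was measured in stably transfected Huh7 cells after a 24 h compound incubation, using a luciferase reagent and a luminescence read.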
FLuc counter: firefly luciferase modulation, counter-screen for miR-21 project. Potency, µM (highest dose often 57.5 µM), inactives show at the top dose activity change, negative = inhibition, usual class: inhibitors. P08659. purified FLuc, Km substrates, luminescence inhibition. actives 6.9% (n = 360,000). AID 588342;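 note: plate controls were vehicle for no effect and reference inhibitor for full effect; nearly all actives have a fitted effect of over 55% in size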
Target sequence (P08659 whole entry, looked up): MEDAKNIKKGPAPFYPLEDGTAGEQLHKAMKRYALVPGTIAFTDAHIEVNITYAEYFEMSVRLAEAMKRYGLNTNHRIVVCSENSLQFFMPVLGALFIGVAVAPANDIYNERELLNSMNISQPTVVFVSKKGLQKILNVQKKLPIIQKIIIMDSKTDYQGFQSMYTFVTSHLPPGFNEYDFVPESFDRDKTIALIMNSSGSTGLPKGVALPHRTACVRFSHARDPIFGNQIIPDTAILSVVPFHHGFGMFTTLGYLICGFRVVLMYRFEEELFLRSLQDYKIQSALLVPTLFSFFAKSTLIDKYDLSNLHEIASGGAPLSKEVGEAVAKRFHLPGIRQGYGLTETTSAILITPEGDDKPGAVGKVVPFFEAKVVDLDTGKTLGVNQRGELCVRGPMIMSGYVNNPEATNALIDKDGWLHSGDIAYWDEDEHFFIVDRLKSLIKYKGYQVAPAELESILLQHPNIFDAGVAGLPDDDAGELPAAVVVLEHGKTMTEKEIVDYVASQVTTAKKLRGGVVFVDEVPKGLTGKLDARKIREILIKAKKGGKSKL
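Purified P. pyralis luciferase, 10 nM final, with Km-level 10 uM D-luciferin and 10 uM ATP in 50 mM Tris acetate pH 7.5, 10 mM Mg acetate, 0.01% Tween-20, 0.05% BSA; 6-point qHTS titration about 60 µM downward; luminescence read.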
* marks the source's active call; other numbers are inactive results; ? = inconclusive; . = not tested or not shown; [ ] = another dose, or the depositor's remark. Sampled rows, rich in hits. Any-hit rate of the full collection: about 7.4%. Calls come from the whole dose curve; as a rule, active = well fitted curve in the direction sought with a large enough effect; inconclusive = small, poorly fitted or top-dose-only effect, or another doubt; inactive = no such curve, though single readings can be large; an effect the other way counts as inactive or inconclusive. Potency is the fitted concentration of half-maximal effect.

SMILES	ELG1 genotox	Rab9 prom act	SMN2 splice up	NPC1 prom act	FLuc counter
Cc1cc(C)cc(N(CC(=O)Nc2ccc(-c3nc4ccc(C)cc4s3)cc2)S(C)(=O)=O)c1	?	?	3%[1.84 µM]	?	5.4µM*
CC(=O)c1ccc(NC(=O)C(Cc2ccccc2)n2cccc2)cc1 (stereo unspecified)	-3%	-2%	.	-6%	?
CC(=NCc1ccco1)c1c(C)[nH]n(-c2nc3ccccc3s2)c1=O	3.7µM*	?	.	?	7.6µM*
O=C(CSc1nnc(SCc2cccc3ccccc23)s1)N=Nc1c(O)[nH]c2ccccc12	16%	-2%	-12%	0%	3%
Cc1ccc(C(=O)Oc2ccc(/C=N/NC(N)=O)cc2)cc1	3%	-6%	14%	-7%	?
O=C(NCCNC(=O)c1ccc(Br)o1)c1cccnc1	3%	-5%	.	-1%	-2%
CCn1c2nc(SCCN3CCOCC3)nnc2c2cc(C)cc(C)c21	-7%	4%	.	-3%	4%
Cc1csc(NC(=O)CSc2nsc(SCC(=O)Nc3nc(C)cs3)c2C#N)n1	?	1.6µM*	11µM*	2.5µM*	?
Cn1cc([N+](=O)[O-])c(C(=O)Nc2ccc3nc(-c4ccccc4)[nH]c3c2)n1	?	?	16µM*	3.2µM*	4.8µM*
O=C(NNc1nc2c(F)cc(F)cc2s1)c1ccccc1	-1%	-3%	22%	-1%	4%
S=c1[nH]c2cc(-c3ccccc3)ccc2o1	4%	16%	.	5%	21µM*
CCCC(=O)Oc1cccc(C2NC(=O)c3ccccc3O2)c1 (stereo unspecified)	-4%	2%	.	1%	-11%
COc1cccc([C@@H]2Oc3ccc(Br)cc3C[C@H]2OC(=O)Nc2ccc(OC(F)F)cc2)c1	.	.	0%	.	.
O=C(CCCN1C(=O)/C(=C/c2cccs2)SC1=S)Nc1cc([N+](=O)[O-])ccc1O	-1%	0%	.	-6%	8%
CC(C)N(C(=O)[C@H]1C[C@H](CC(=O)NCCC2=CCCCC2)C(=O)N2CCc3c([nH]c4ccc(Cl)cc34)[C@]12C)C(C)C	-1%	.	.	.	.
O=C(N/N=C/c1cc([N+](=O)[O-])ccc1O)NC12CC3CC(CC(C3)C1)C2	15µM*	-2%	-36%	14%	?
COc1ccccc1C1(O)C(=O)Nc2ccc(C)cc21 (stereo unspecified)	-1%	-5%[1.84 µM]	.	-5%	1%
CC(C)c1ccc(/C=N\NC(=O)c2ccc(Cn3cccn3)o2)cc1	10%	11%	25%	?	1.3µM*
CCOC(=O)C1CCCN(S(=O)(=O)c2ccc3c(c2)N(C)C(=O)CC(=O)N3C)C1 (stereo unspecified)	1%	2%	.	1%	0%
Cc1ccc(S(=O)(=O)NCC(=O)OCc2nnc(-c3ccccc3)o2)cc1	13%	1%	.	0%	0%
Cc1ccc(-n2ncc(C#N)c2N)cc1	5%	1%	.	-4%	-3%
Cc1cc(O)c(C(C)C)cc1CN1CCCCC1	.	.	-11%[9.22 µM]	.	.
Nc1nonc1-c1noc(N2CCCCC2)n1	?	?	14%	-2%	19µM*
Cc1cc(NC(=O)CCCn2c(C)c3cnn(-c4ccccc4)c(=O)c3c2C)ccc1Br	.	.	9%	.	-10%
Cc1ccc(C2/C=C\CC(NC(=O)OCC3c4ccccc4-c4ccccc43)CC(=O)N2Cc2ccccc2)cc1 (stereo unspecified)	-1%	.	.	.	.
SMILES	ELG1 genotox	Rab9 prom act	SMN2 splice up	NPC1 prom act	FLuc counter
Cc1nnc2c3cnn(-c4ccc(Cl)cc4)c3ncn12	21µM*	?	-8%	?	?
O=C(c1cccs1)N1CCn2c1nc1ccccc12	?	4µM*	13µM*	2.8µM*	?
CCCCOC(=O)c1nnc(-c2ccccc2)o1	3%	2%	.	1%	12µM*
Cc1ccc(N=Cc2cc(C)n(C3CCCC3)c2C)cc1	0%	-6%	11%	6%	11µM*
COc1cccc(/C=C/C(=O)c2ccc(NC3=NCCCS3)cc2)c1	?	1%	-26%	-3%	11µM*
COc1cc(NC(=O)Nn2cnnc2)cc(OC)c1OC	-4%	1%	.	-1%	-3%
Cc1cc(=O)[nH]c(N=N/C(=N/Nc2ccc(O)cc2)c2ccccc2)n1	?	0%	-55%	4%	11µM*
CCOC(=O)c1ccc(NC(=O)c2oc3c(c2C)-c2nn(Cc4ccccc4Cl)cc2CC3)cc1	.	.	.	.	-4%
